Experiment [1] is described as follows: qHTS assay to identify small molecule antagonists of the estrogen related receptor (ERR) signaling pathway - cell viability counter screen (AID 1224818).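 Note: series mostly up to about 46 µM; viability measured after 17.5 h of compound exposure.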 The gist of the method:
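Cytotoxicity counter screen: fluorescence from CellTiter-Fluor, added after 17.5 h compound exposure at 37 C and read 30 min later. ERR cell line seeded at 2,000 cells/well, preincubated 6 h before dosing.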

The subject of experiment [2] is estrogen-related receptor alpha (ERRalpha) with PGC-1alpha coactivator, human. Put plainly: qHTS assay to identify small molecule antagonists of the estrogen related receptor signaling pathway with the pleiotropic PPARgamma coactivator (PGC) (AID 1224821; calls by dose curve; note: nearly all actives have a fitted effect of over 50% in size; note: potency is the fitted concentration of half-maximal effect;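 for activity change, negative = inhibition: series mostly up to about 46 µM; lower luminescence signal means antagonism of PGC/ERR signalling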). The gist of the method: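 Screening used NTP's PGC/ERR cells, dosed via pin tool with compound in DMSO alongside positive and negative controls. After 18 h at 37 C, One-Glo reagent sat 30 min at room temperature before luminescence detection.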

Experiment [3] in a line: qHTS assay to identify small molecule antagonists of the estrogen related receptor signaling pathway with the pleiotropic PPARgamma coactivator (PGC) cell viability counter screen (AID 1224822; note: series mostly up to about 46 µM). The gist of the method:
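Viability counter-screen read by fluorescence intensity after 30 min with CellTiter-Fluor at 37 C; PGC/ERR reporter cells were exposed to compounds for 17.5 h at 37 C following a 6 h preincubation.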

The nature of experiment [4]: qHTS assay to identify small molecule agonists of the estrogen related receptor signaling pathway with the pleiotropic PPARgamma coactivator (PGC) (AID 1224823). The gist of the method:
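In this quantitative high-throughput screen, an 18 h, 37 C treatment of PGC/ERR cells with compounds in DMSO preceded a One-Glo luminescence read taken after 30 min at room temperature.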

The nature of experiment [5]: qHTS assay to identify small molecule antagonists of the estrogen related receptor (ERR) signaling pathway from Tox21 library - cell viability counter screen (AID 1224834). Note: nearly all actives have a fitted effect of over 30% in size. Note: potency is the fitted concentration of half-maximal effect. The gist of the method: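 CellTiter-Fluor fluorescence, read after 30 min at 37 C, measures viability of ERR cells. Cells plated at 2,000/well and incubated 6 h before pin-tool compound addition, then exposed 17.5 hours at 37 C.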

A short description of experiment [6]: qHTS assay to identify small molecule agonists of the constitutive androstane receptor (CAR) signaling pathway - cell viability counter screen (AID 1224836). For viability change, negative = cytotoxic: series mostly up to about 92 µM. Note: nearly all actives have a fitted effect of over 45% in size. Note: potency is the fitted concentration of half-maximal effect. The gist of the method: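 Multiplexed viability check: HepG2-CYP2B6-hCAR cells, 15-point compound dosing, 0.75 uM PK11195 final, 23 h at 37 C, CellTiter-Fluor fluorescence.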
On the technique in general: Quantitative high-throughput screening tests each substance at several concentrations.

The nature of experiment [7]: qHTS assay to identify small molecule antagonists of the estrogen related receptor (ERR) signaling pathway (AID 1224819; note: nearly all actives have a fitted effect of over 50% in size; note: potency is the fitted concentration of half-maximal effect;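 for activity change, negative = inhibition: luminescence from an ERR-driven luciferase reporter measured with One-Glo reagent; series mostly up to about 46 µM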). The gist of the method:
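LOPAC library screened for antagonism as reduced One-Glo luminescence in ERR reporter cells (2,000/well). Compounds were added after 6 h pre-incubation and left 18 h at 37C; reading followed a 30 min room-temperature reagent step.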

A short description of experiment [8]: qHTS assay to identify small molecule agonists of the estrogen related receptor (ERR) signaling pathway (AID 1224820). The gist of the method:
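Following a 6 h settling period, 2,000 ERR cells per well receive DMSO-dissolved compounds by pin tool and incubate 18 h at 37 C; agonist activity is scored from One-Glo luminescence read 30 min post-addition.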

In experiment [9] the target is Luciferin 4-monooxygenase (Photinus pyralis) (UniProt P08659). Put plainly: qHTS assay to identify small molecule inhibitors of firefly luciferase (AID 1224835). Note: series mostly up to about 120 µM; nearly all actives have a fitted effect of over 25% in size. The gist of the method: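 Inhibition of purified Photinus luciferase is measured by luminescence. Substrate levels (D-luciferin, ATP) sit at their KM values. Each compound is tested in a concentration series.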

SMILES strings stand for the structures. Results filed as inconclusive are left out. Unmarked numbers belong to inactive results. Activity calls are given as the source filed them. Unless noted, calls come from the whole dose curve; as a rule, active = well fitted curve in the direction sought with a large enough effect in the repeat runs; inconclusive = weak or mixed curves; inactive = no such curve, though single readings can be large; an effect the other way counts as inactive or inconclusive.
% is set by controls: 0 for no effect and ±100 for the full control effect.

Chain of Luciferin 4-monooxygenase (Photinus pyralis) (P08659 whole entry, looked up): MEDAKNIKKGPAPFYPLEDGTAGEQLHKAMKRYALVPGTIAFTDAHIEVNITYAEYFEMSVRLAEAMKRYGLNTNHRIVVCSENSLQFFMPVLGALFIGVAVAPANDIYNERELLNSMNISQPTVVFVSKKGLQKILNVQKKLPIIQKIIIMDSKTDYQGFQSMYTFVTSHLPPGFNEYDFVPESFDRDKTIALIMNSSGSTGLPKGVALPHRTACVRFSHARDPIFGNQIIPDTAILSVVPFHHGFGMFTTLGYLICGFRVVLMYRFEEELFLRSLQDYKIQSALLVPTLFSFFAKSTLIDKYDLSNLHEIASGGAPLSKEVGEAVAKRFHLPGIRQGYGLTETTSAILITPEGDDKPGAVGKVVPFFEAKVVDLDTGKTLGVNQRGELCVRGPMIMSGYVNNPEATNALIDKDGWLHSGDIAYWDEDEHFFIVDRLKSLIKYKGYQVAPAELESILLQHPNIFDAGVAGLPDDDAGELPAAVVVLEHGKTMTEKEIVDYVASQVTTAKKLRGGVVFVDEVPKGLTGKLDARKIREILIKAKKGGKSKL

For the molecule `COc1ccc(Br)cc1S(=O)(=O)NC(=O)/C=C/c1ccccc1Cc1ccc2ccccc2c1`, the Potency result in experiment [1], in experiment [2], in [3] and in experiment [4] was “inactive” each time.

As to `CC(C)NC[C@H](O)COc1cccc2ccccc12`, the Potency entry in [1] and in experiment [3] was “inactive” throughout.

Take `C/C(=C\c1ccc(C(=O)O)cc1)c1ccc2c(c1)C(C)(C)CCC2(C)C`: the Potency result in [1], in experiment [3], in experiment [5] and in [6] was “inactive” each time.

For `CC(C)NC[C@H](O)COc1cccc2[nH]ccc12`, the Potency entry in [1] and in experiment [3] was “inactive” each time.

Turning to `CN(C)CCC(c1ccc(Br)cc1)c1ccccn1` (centres undefined), the Potency result in experiment [1] and in experiment [3] was “inactive” throughout.

As to `CC(N)(Cc1ccc(O)c(O)c1)C(=O)O` (centres undefined), the Potency entry in experiment [1] and in experiment [3] was “inactive” each time.

Regarding `C=C[C@H]1CN2CC[C@@H]1C[C@H]2[C@H](O)c1ccnc2ccc(OC)cc12`, the Potency entry in experiment [1] and in [3] was “inactive” each time.

In the case of `O=C1NC(O)=NC1(c1ccccc1)c1ccccc1`, the Potency result in experiment [1] and in [3] was “inactive” throughout.

On to `NS(=O)(=O)c1ccc(-n2nc(C(F)(F)F)cc2-c2ccc(Cl)cc2)cc1`, for which the Potency result in experiment [1], in experiment [3] and in [4] was “inactive” in each case.

Consider `CSC(=N)N`, for which the Potency entry in experiment [1] and in experiment [3] was “inactive” in each case.

As for `CN1C2CCC1CC(OC(=O)C(CO)c1ccccc1)C2` (centres undefined), the Potency result in experiment [1] and in experiment [3] was “inactive” in each case.

As for `CCCCCCCCCCCCCCC[C@H](O)[C@H](N)CO`, the Potency entry in experiment [1] and in experiment [3] was “inactive” each time.

Regarding `O=C(NOCC1CC1)c1cc(Br)c(F)c(F)c1Nc1ccc(I)cc1Cl`, the Potency in [7] is 2.98 µM (active). For the same molecule, the Potency result in experiment [8] is “inactive”.

In the case of `COc1cc(N)c(Cl)cc1C(=O)OCCN1CCCCC1`, the Potency entry in [1], in experiment [2], in experiment [3] and in experiment [4] was “inactive” throughout.

`Nc1ncnc2c1ncn2[C@@H]1O[C@H](CO)C(O)[C@H]1O` (some centres undefined): the Potency result in experiment [1] and in experiment [3] was “inactive” each time.

On to `CCC1(O)CC2CN(CCc3c([nH]c4ccccc34)[C@@](C(=O)OC)(c3cc4c(cc3OC)N(C=O)C3[C@]45CCN4CC=C[C@@](CC)([C@@H](OC(C)=O)[C@]3(O)C(=O)OC)[C@H]45)C2)C1` (some centres undefined), for which the Potency entry in [1] and in experiment [3] was “inactive” in each case.

Regarding `CC1=C(C(=O)O)N2C(=O)[C@@H](NC(=O)C(N)C3=CCC=CC3)[C@H]2SC1` (some centres undefined), the Potency result in [1] and in experiment [3] was “inactive” each time.

Turning to `COc1cc2ncnc(Nc3cccc(Cl)c3)c2cc1OC`, the Potency result in experiment [1] and in [3] was “inactive” throughout. Moreover, the viability change, negative = cytotoxic is -12.2% [at 19 µM] in [5] and -10.2% [at 19 µM] in experiment [6]. Also, the activity change, negative = inhibition in [9] is -1.79% [at 23.6 µM].

Regarding `Nc1ccn([C@H]2O[C@H](CO)[C@@H](O)C2(F)F)c(=O)n1`, the Potency entry in experiment [1] and in [3] was “inactive” throughout.

As to `CCc1ccc2c(-c3cccc(Cl)c3)nc(=O)n(CC)c2n1`, the Potency entry in experiment [1], in experiment [2], in experiment [3] and in experiment [4] was “inactive” in each case.

In the case of `NCC(O)c1ccc(O)c(O)c1` (centres undefined), the Potency entry in [1] and in [3] was “inactive” each time.

`CC(=O)[C@]1(O)Cc2c(O)c3c(c(O)c2[C@@H](O[C@H]2C[C@H](N)[C@H](O)[C@H](C)O2)C1)C(=O)c1ccccc1C3=O`: the Potency entry in experiment [1] was “inactive”. Further, the Potency in experiment [5] was 1.06 µM (active); in experiment [6], 2.66 µM (active).

In the case of `CCN(CC)CCCCCCCCOC(=O)c1cc(OC)c(OC)c(OC)c1`, the Potency result in experiment [1], in [2] and in experiment [4] was “inactive” throughout.

Consider `CC1CC2C3CCC4=CC(=O)C=C[C@]4(C)[C@@]3(F)[C@@H](O)C[C@]2(C)[C@@]1(O)C(=O)CO` (some centres undefined), for which the Potency entry in experiment [1] and in [3] was “inactive” throughout.

On to `CC(=O)SC1CC2=CC(=O)CC[C@]2(C)C2CC[C@@]3(C)C(CC[C@@]34CCC(=O)O4)C12` (some centres undefined), for which the Potency result in experiment [1] and in experiment [3] was “inactive” throughout.

For `Oc1cc(O)c2c(c1)O[C@H](c1ccc(O)c(O)c1)[C@@H](O)C2`, the Potency entry in [1] and in [3] was “inactive” throughout.

`COc1cc(C(O)CO)ccc1O` (centres undefined): the Potency result in experiment [1] and in [3] was “inactive” each time.

`CC[C@H]1OC(=O)[C@H](C)C(O[C@H]2C[C@@](C)(OC)[C@@H](O)[C@H](C)O2)[C@H](C)[C@@H](OC2O[C@H](C)C[C@H](N(C)C)[C@H]2O)[C@](C)(O)C[C@@H](C)CN(C)[C@H](C)[C@@H](O)[C@]1(C)O` (some centres undefined): the Potency entry in experiment [1] and in [3] was “inactive” each time.

On to `CCCCCCC/C=C\CCCCCCCCC(=O)O`, for which the Potency result in experiment [1], in [2], in experiment [3] and in [4] was “inactive” each time.

With `COc1cc([C@@H]2c3cc4c(cc3[C@H](O)C3COC(=O)[C@@H]32)OCO4)cc(OC)c1OC` (some centres undefined), the Potency entry in experiment [1] and in experiment [3] was “inactive” each time.

`C#C[C@]1(O)CC[C@H]2[C@@H]3CCC4=Cc5oncc5CC4(C)[C@H]3CCC21C` (some centres undefined): the Potency result in experiment [1] and in [4] was “inactive” in each case. Also, in experiment [2], the Potency was 19.6 µM (active).

Consider `c1ccc(C2CN3CCSC3=N2)cc1` (centres undefined), for which the Potency entry in [1] and in experiment [3] was “inactive” throughout.

Turning to `COc1cc2c(cc1OC)C1CC(=O)C(CC(C)C)CN1CC2` (centres undefined), the Potency result in experiment [1] and in [3] was “inactive” each time.

As for `CN1C2CC(OC(=O)[C@H](CO)c3ccccc3)CC1C1OC12` (some centres undefined), the Potency result in [1] and in experiment [3] was “inactive” in each case.

In the case of `C=C[C@H]1CN2CC[C@@H]1C[C@@H]2[C@@H](O)c1ccnc2ccc(OC)cc12`, the Potency entry in experiment [1] and in experiment [3] was “inactive” each time.

As to `CC(C)(C)NCC(O)COc1nsnc1N1CCOCC1` (centres undefined), the Potency entry in experiment [1] and in experiment [3] was “inactive” throughout.

`Cn1c(=O)[nH]c2ncn(C)c2c1=O`: the Potency entry in experiment [1], in experiment [3], in experiment [5], in [9] and in [6] was “inactive” throughout.

In the case of `CN(C)C(=O)/N=N/C(=O)N(C)C`, the Potency entry in experiment [1], in experiment [3] and in experiment [4] was “inactive” each time.

With `CC(C)NC[C@H](O)COc1ccc(CC(N)=O)cc1`, the Potency result in experiment [1] and in [3] was “inactive” in each case.

Consider `CC(C)c1ccc2c(c1)c(SC(C)(C)C)c(CC(C)(C)C(=O)O)n2Cc1ccc(Cl)cc1`, for which the Potency is 12.8 µM (active) in experiment [7] and 20.3 µM (active) in experiment [2]. In addition, the Potency entry in [8] and in [4] was “inactive” in each case.

Turning to `Cc1nc(N=Nc2cc(S(=O)(=O)O)c3cc([N+](=O)[O-])cc(S(=O)(=O)O)c3c2)c(COP(=O)(O)O)c(C=O)c1O`, the Potency entry in experiment [7], in experiment [8], in experiment [2] and in experiment [4] was “inactive” throughout.

Regarding `C=C1C(=O)O[C@@H]2[C@H]3O[C@]3(C)CCC=C(C)CC[C@@H]12`, the Potency result in experiment [7] and in [4] was “inactive” in each case.

Values taken from PubChem BioAssay (Tox21).
